Inconclusive results are not listed. A call without a number means that no potency is given here. The source made the active and inactive calls. Calls come from the whole dose curve; as a rule, active = well fitted inhibition curve with a large enough effect; inconclusive = small, poorly fitted or top-dose-only effect, or effect the other way; inactive = flat fitted curve, though single readings scatter.
Potency is the fitted concentration of half-maximal effect.

Pyruvate kinase (Leishmania mexicana), sequence (Q27686 whole entry, looked up): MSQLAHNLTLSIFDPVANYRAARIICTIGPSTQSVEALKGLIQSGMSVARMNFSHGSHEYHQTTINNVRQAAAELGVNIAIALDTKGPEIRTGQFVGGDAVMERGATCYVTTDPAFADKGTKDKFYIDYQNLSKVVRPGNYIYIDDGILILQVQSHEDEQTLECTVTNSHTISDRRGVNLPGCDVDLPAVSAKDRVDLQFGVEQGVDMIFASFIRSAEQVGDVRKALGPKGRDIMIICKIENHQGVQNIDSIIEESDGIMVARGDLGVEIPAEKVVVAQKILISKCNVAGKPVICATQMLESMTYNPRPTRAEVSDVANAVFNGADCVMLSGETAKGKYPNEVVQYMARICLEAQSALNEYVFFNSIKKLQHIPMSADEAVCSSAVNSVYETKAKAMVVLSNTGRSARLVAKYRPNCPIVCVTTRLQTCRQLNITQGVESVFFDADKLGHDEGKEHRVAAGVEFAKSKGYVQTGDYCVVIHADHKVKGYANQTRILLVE

In the assay the target is Pyruvate kinase (Leishmania mexicana) (UniProt Q27686). Kind of assay: Confirmation Assay for Inhibitors of Leishmania Mexicana Pyruvate Kinase (LmPK): for Probe SAR. To be noted: purified LmPK, ATP generation, Kinase-Glo luminescence; series mostly up to 57.5 µM. From the text:
NIH Chemical Genomics Center [NCGC] Malcolm Walkinshaw, Hugh Morgan, Linda Gilmore University of Edinburgh, UK MLPCN Grant: 1 R03 MH085697-01 NCGC Assay Overview: Pyruvate kinase (L. Mexicana) (LmPK) enzyme was supplied as a highly purified (>95% pure) sulphate-free preparation from University of Edinburgh, UK and assayed for its ability to generate ATP from ADP using phosphoenolpyruvate (PEP) as a substrate. ATP generation was detected in a coupled reaction by luciferase-mediated luminescence, an ATP-dependent process. Pyruvate kinase substrates, PEP and ADP, were present in the assay at Km and approximately 10-fold below Km respectively. The enzyme was assayed at an intermediate level of activity to screen for both inhibitors and activators.
NCGC Assay Protocol Summary: Three uL of enzyme mix (kept on ice) in assay buffer (50 mM Imidazole pH7.2, 50 mM KCl, 7 mM MgCl2, 0.01% Tween 20, 0.05% BSA) containing PEP (0.5 mM final concentration) and LmPK (0.1 nM final concentration) was dispensed into white solid bottom 1,536 well microtiter plates. 23 nL of compound were delivered by a pin tool and 1 uL of ADP mix in assay buffer (r.t; 0.1 mM final ADP concentration) was added. Plates were incubated at room temperature for 1 hour. Two uL of detection mix (Kinase-Glo, Promega; at 4 degree Celsius protected from light) was added and luminescence read by a ViewLux (Perkin Elmer) at 1 second exposure/plate. Data were normalized to the uninhibited and AC100 inhibition (no enzyme). To monitor activation, the first column contained a five-fold concentration of LmPK (0.5 nM).
(In general: Kinase-Glo measures the ATP left after a reaction by luminescence.)
Regarding `Cc1ccc(C)c(O)c1`, the Potency entry was “inactive”.
With `Cc1sc(C)c2c1C(=O)NS2(=O)=O` the entry was “inactive”; with `O=C1c2ccccc2C(=O)N1Cc1ccccc1`, “inactive”; with `CC(C)c1ccccc1SC1=NS(=O)(=O)c2ccccc21`, 1830 nM (active).
As to `Cc1ccc(NS(=O)(=O)c2cc3c(cc2F)NC(=O)CC3)cc1C`, the Potency result is “inactive”.
For the compound `N#Cc1cccc(OC2=NS(=O)(=O)c3ccccc32)c1`, the Potency is 4610 nM (active).
As to `Cc1ccc(NS(=O)(=O)c2ccc3c(c2)N(C)CCO3)cc1C`, the Potency result was “inactive”.
As to `Cc1ccc(Nc2c(-c3ccc(C)o3)nc3cccc(C)n23)cc1`, the Potency result was “inactive”.
As for `COc1ccc(N2C(=O)c3ccccc3S2(=O)=O)cc1`, the Potency entry is “inactive”.
Consider `CC(=O)Nc1ccccc1OC1=N[S+](=O)([O-])c2ccccc21`, for which the Potency result was “inactive”.
`Cc1ccc2nc(-c3ccc(C)o3)c(Nc3ccc4c(c3)OCO4)n2c1`: the Potency result is “inactive”.
Consider `O=C1NS(=O)(=O)c2cscc21`, for which the Potency entry is “inactive”.
With `COc1cccc(NS(=O)(=O)c2ccc3c(c2)CCC(=O)N3)c1` the entry was “inactive”; with `CC(=O)Nc1cccc(S(=O)(=O)Nc2ccc(C)c(C)c2)c1`, “inactive”.
`O=S1(=O)N=C(Oc2ccccc2F)c2ccccc21`: the Potency was 3260 nM (active).
Take `COc1cccc(OC2=NS(=O)(=O)c3ccccc32)c1`: the Potency entry was “inactive”.
Regarding `O=C1NS(=O)(=O)c2cc(Cl)ccc21`, the Potency result is “inactive”.
On to `Cc1ccc(NS(=O)(=O)c2ccc3c(c2)CCC(=O)N3)cc1C`, for which the Potency result was “inactive”.
With `O=S1(=O)N=C(OCc2ccccc2)c2ccccc21`, the Potency result is “inactive”.
For the compound `Cc1ccc2nc(-c3ccc(C)o3)c(Nc3ccc(Cl)cc3)n2c1`, the Potency result was “inactive”.
Then `Cc1ccc(NS(=O)(=O)c2cc3c(cc2Cl)CCC(=O)N3)cc1C`, with “inactive”.
With `Cc1ccc(NS(=O)(=O)c2cc3c(cc2Br)NC(=O)CO3)cc1C` the entry was “inactive”.
Regarding `O=C1c2ccccc2C(=O)N1c1noc2ccccc12`, the Potency result was “inactive”.
Turning to `Cc1cc(=O)oc2cc(SC3=NS(=O)(=O)c4ccccc43)ccc12`, the Potency was 1830 nM (active).
On to `O=[S+]1([O-])N=C(Oc2cccnc2)c2ccccc21`, for which the Potency entry was “inactive”.
With `Cc1cc2c(s1)c1cnn(Cc3ccccc3F)c(=O)c1n2C` the entry was “inactive”; with `O=C1c2ccccc2C(=O)N1Cc1cccnc1`, “inactive”.
Regarding `O=C1CCc2cc(S(=O)(=O)Nc3ccc(-c4ccccc4)cc3)ccc2N1`, the Potency entry is “inactive”.
As to `CNc1cccc(S(=O)(=O)N2CCN(S(=O)(=O)c3ccc4c(c3)OCCO4)CC2)c1`, the Potency result was “inactive”.
For `O=S1(=O)N=C(Oc2ccc3ccccc3c2)c2ccccc21`, the Potency was 4110 nM (active).
Turning to `O=C1CCc2cc(S(=O)(=O)Nc3cccc(C(F)(F)F)c3)ccc2N1`, the Potency entry was “inactive”.
With `Cc1ccc(NS(=O)(=O)c2cc3c(cc2-c2ccccc2)NC(=O)CO3)cc1C`, the Potency result is “inactive”.
Turning to `Cc1ccc(C)c(OC2=NS(=O)(=O)c3ccccc32)c1`, the Potency was 2590 nM (active).
Turning to `CSc1cc2c(s1)c1cnn(Cc3cccc(O)c3)c(=O)c1n2C`, the Potency entry was “inactive”.
On to `Cc1ccc(NS(=O)(=O)c2cccc(Cl)c2)cc1C`, for which the Potency result was “inactive”.
In the case of `Cc1ccccc1N(C)C1=N[S+](=O)([O-])c2ccccc21`, the Potency entry was “inactive”.
Turning to `COc1ccccc1N1C(=O)c2ccccc2C1=O`, the Potency entry is “inactive”.
As to `O=C1c2ccccc2C(=O)N1c1nccs1`, the Potency entry was “inactive”.
Regarding `Cc1ccc(NS(=O)(=O)c2ccc3c(c2)CC(=O)N3C)cc1C`, the Potency entry is “inactive”.
With `Cc1ccc(NS(=O)(=O)c2ccc3c(c2)CCN(C(=O)C(F)(F)F)C3)cc1C`, the Potency result was “inactive”.

(Values after PubChem BioAssay AID2561 (National Center for Advancing Translational Sciences (NCATS), 2010).)
